Results published in ChEMBL document CHEMBL1157539, “Thousands of chemical starting points for antimalarial lead identification” (Nature, 2010).

Legend:
Type in all cases: functional
Plasmodium falciparum [1] = test: GSK_TCMDC: Inhibition of Plasmodium falciparum 3D7 in whole red blood cells, using parasite LDH activity as an index of growth. Test compounds present at 2uM
Plasmodium falciparum [2] = test: GSK_TCMDC: Inhibition of Plasmodium falciparum Dd2 in whole red blood cells, using parasite LDH activity as an index of growth. Test compounds present at 2uM
HepG2 = test: GSK_TCMDC: Percent inhibition of human HepG2 cell line. Test compounds present at 10uM.

Row | SMILES | Inhibition (Plasmodium falciparum [1]) [%] | Inhibition (Plasmodium falciparum [2]) [%] | Inhibition (HepG2) [%]
1 | CC(C)Oc1ccccc1-c1csc(C(=O)NCC2CCN(Cc3ccc(C(C)(C)C)cc3)C2)c1.O=C(O)C(F)(F)F (configuration not stated) | 90 | 45 | 59
2 | CC(=O)Nc1ncc(C(=O)Nc2cccc(-c3cccc(-c4nc5cc(C(F)(F)F)ccc5[nH]4)c3)c2)s1 | 100 | 99 | 76
3 | Br.Cc1ccc(OCCCON2C(=N)N=C(N)NC2(C)C)cc1C | 96 | 94 | 57
4 | COc1cc2nc(Nc3ccc4c(cnn4Cc4ccccc4)c3)nc(Nc3ccc4c(cnn4Cc4ccccc4)c3)c2cc1OC | 99 | 100 | 4
5 | COc1cc(OC)c(NC(=O)COc2ccc(C)cc2)cc1Cl | 86 | 90 | 0
6 | COc1ccc2ccc(OC)c(CNCCCCCCNCc3c(OC)ccc4ccc(OC)cc34)c2c1.CS(=O)(=O)O | 100 | 32 | 100
7 | Cc1[nH]cc(Br)c(=O)c1-c1ccc(Oc2ccc(OC(F)(F)F)cc2)cc1 | 96 | 92 | 22
8 | CNCCNC(=O)C1Cc2c([nH]c3c(C)cccc23)C(c2ccc(Cl)c(Cl)c2)N1 (configuration not stated) | 100 | 60 | 13
9 | CCn1c(-c2nonc2N)nc2c(-c3ccc(CO)o3)ncc(OCCCN)c21.O=C(O)C(F)(F)F | 93 | 97 | 0
10 | CN(CCN)Cc1ccc(-c2ccc(-c3nc4cc(C(F)(F)F)ccc4[nH]3)s2)cc1.O=C(O)C(F)(F)F | 98 | 98 | 37
11 | NC(=O)c1ccccc1OCC(=O)Nc1cccc(-c2ccc(-c3nc4ccccc4[nH]3)cc2)c1 | 95 | 46 | 66
12 | O=C(Nc1ccccc1O)c1ccc(S(=O)(=O)c2ccc(Cl)cc2)cc1 | 90 | 85 | 18
13 | Cc1nn(-c2ccccc2)c2sc(C(=O)N(CCCN(C)C)c3nc(-c4ccccc4)cs3)cc12.Cl | 95 | 36 | 99
14 | O=C(c1ccc(F)cc1)N1CCOC(CCN2CCC(c3ccccc3)CC2)(c2ccc(Cl)c(Cl)c2)C1 (configuration not stated) | 88 | 84 | 29
15 | CC(C)(CNC(=O)/C=C/c1ccc(Cl)c(Cl)c1)CNc1cc(=O)c2ccccc2[nH]1 | 96 | 29 | 0
16 | Cc1cc(C2CCN(CCCCNC(=O)c3ccc(NC(=O)c4ccc(Cl)cc4)cc3)CC2)c(C)cc1OCc1ccccn1.Cl | 96 | 65 | 18
17 | COc1c(OC)c(OC)c2ccccc2c1CCNCCCCNCCc1c(OC)c(OC)c(OC)c2ccccc12.CS(=O)(=O)O | 99 | 72 | 100
18 | COc1ccc(C2C(C(=O)Nc3cc(OC)c(OC)c(OC)c3)c3cc(OC)c(OC)cc3C(=O)N2C)cc1 (configuration not stated) | 98 | 100 | 9
19 | O=C(NCCN1CCCC1)c1cccc(Nc2nccc(Nc3ccc(Oc4ccccc4)cc3)n2)c1 | 100 | 18 | 33
20 | COc1cc2c(cc1S(=O)(=O)c1ccc(COc3ccc(C(F)(F)F)cc3)cc1)CNCC2.Cl | 100 | 89 | 32
21 | c1ccc(COc2ccc(COc3ccc(Cn4ccnc4)cc3)cc2)cc1 | 86 | 45 | 9
22 | Cc1c(Oc2ccc(-n3ccnc3)cc2)ncnc1N1CCC2(CC1)CNCc1ccccc12.O=C(O)C(F)(F)F | 95 | 58 | 26

Row | SMILES | Inhibition (Plasmodium falciparum [1]) [%] | Inhibition (Plasmodium falciparum [2]) [%] | Inhibition (HepG2) [%]
23 | CCCCCCN1CCCN(Cc2ccc(C(=O)Nc3ccc(CCC)cc3)cc2)CC1.O=C(O)C(F)(F)F | 92 | 56 | 45
24 | Cc1cc(CNCC(CCNc2cc(=O)c3ccccc3[nH]2)NCc2cc(Br)cc(Br)c2)oc1C (configuration not stated) | 98 | 85 | 4
25 | CCOc1ccc(-c2cc3nc(C4CCNCC4)c(C(=O)Nc4ccc(C)cc4Cl)cn3n2)cc1.Cl | 95 | 22 | 63
26 | CCCCNc1c(C(=O)OCC)c(C)nc2c1[nH]c1ccccc12 | 100 | 58 | 0
27 | CN(CCCc1c[nH]c2ccccc12)CCC1CCC(NC(=O)/C=C/c2ccc(Cl)c(Cl)c2)CC1 (configuration not stated) | 99 | 63 | 38
28 | CCN1C(c2ccc(Cl)cc2)C(CNCc2ccccc2O)CC1(C)CO (configuration not stated) | 99 | 99 | 47
29 | CC(C)(C)c1ccc(CN2CCC(CNC(=O)c3cc(-c4cccc(C(F)(F)F)c4)cs3)C2)cc1.O=C(O)C(F)(F)F (configuration not stated) | 100 | 84 | 80
30 | CCCNCCc1ccc(NS(=O)(=O)c2cccc(-c3ccc(Cl)cc3)c2)cc1.Cl | 100 | 36 | 36
31 | COc1ccc(-c2cnc(N)c(-c3ccc(O)c(OC)c3)c2)cn1 | 97 | 98 | 23
32 | CN(C)c1nc2cc(-n3cnc4cc(-c5ccc(Cl)cc5)sc4c3=O)ccc2n1CCCN1CCCC1.O=C(O)C(F)(F)F | 97 | 73 | 99
33 | COc1ccc(Br)cc1C1Nc2ccc3ccccc3c2C2=C1C(=O)CC(c1ccccc1)C2 (configuration not stated) | 100 | 96 | 25
34 | O=C(Nc1ccc(-c2ccccc2)cc1)Nc1cccc(Cn2ncc(N3CCNCC3)c(Cl)c2=O)c1.O=C(O)C(F)(F)F | 100 | 59 | 30
35 | Cc1cc(=NN=Cc2ccc(Cl)cc2)c2cccc(C)c2[nH]1 | 100 | 47 | 0
36 | Fc1ccc(OC2CN(c3nccc(NCc4ccccc4Cl)n3)C2)cc1 | 98 | 99 | 0
37 | O=C(NCc1cccs1)[C@H](Cc1ccccc1)Nc1ccnc(NCCc2ccccc2)n1.O=C(O)C(F)(F)F | 85 | 59 | 0
38 | CS(=O)(=O)CCNCc1nc(-c2ccc3c(Nc4ccc(Cl)cc4F)ccnc3c2)cs1 | 88 | 28 | 19
39 | O=C(NC1CCN(CCN2CCc3ccccc3CC2)CC1)c1ccc(-c2ccc(C(F)(F)F)cc2)cc1 | 99 | 43 | 45
40 | Br.Fc1ccc(C2N=C(SCCSC3=NC(c4ccc(F)cc4)C(c4ccc(F)cc4)N3)NC2c2ccc(F)cc2)cc1 (configuration not stated) | 99 | 69 | 18
41 | Cc1cc(NC(=O)Nc2ccc(N(C)C)cc2)c2cc(Cl)ccc2n1.Cl | 100 | 50 | 0
42 | COc1ccc(Cn2c(Nc3cccc(C(F)(F)F)c3)nc3cc(C(=O)NC(C)C)cnc32)cc1Cl | 85 | 81 | 0
43 | N#CC(c1ccc(Br)cc1)c1ccc2c(C(F)(F)F)cc(C(F)(F)F)nc2n1 (configuration not stated) | 100 | 98 | 75
44 | O=C(Nc1ccc(Cl)cc1)Nc1ccc(-c2cccc(-c3nc4ccccc4[nH]3)c2)cc1 | 100 | 78 | 69

Row | SMILES | Inhibition (Plasmodium falciparum [1]) [%] | Inhibition (Plasmodium falciparum [2]) [%] | Inhibition (HepG2) [%]
45 | O=C(Nc1ccc(C(F)(F)F)cc1)NC1CCN(CCCCCNC(=O)C2CC2c2ccc(Cl)c(Cl)c2)CC1 (configuration not stated) | 100 | 45 | 41
46 | O=C(/C=C/c1ccc(Cl)c(Cl)c1)NCCCCCN1CCC(NC(=O)Nc2cc(F)cc(F)c2)CC1 | 100 | 6 | 80
47 | Cc1ccc2[nH]c3c(c2c1)CC(C(=O)NCCC(C)C)NC31CCN(Cc2ccccc2)CC1 (configuration not stated) | 95 | 50 | 15
48 | O=C(O)C(F)(F)F.c1cc(CNCC2CCCO2)cc(-c2csc(-c3nc4ccccc4[nH]3)c2)c1 (configuration not stated) | 91 | 6 | 5
49 | Cl.Cn1cnc(-c2ccc3c(c2)CCN(CCC2CCC(NC(=O)/C=C/c4ccc(F)cc4)CC2)CC3)c1 (configuration not stated) | 90 | 18 | 26
50 | Cc1c(-c2ccccc2)ccc2[nH]cc(CC#N)c12 | 95 | 85 | 2
51 | COc1cc2nc(NCCc3ccccc3)nc(NCCCc3ccccc3)c2cc1OC | 100 | 100 | 21
52 | COc1cccc(CN2CCN(C(c3ccccc3)c3ccccc3)CC2)c1O.O=C(O)C(=O)O | 99 | 98 | 6
53 | NC(=O)c1ccc(NC(=O)CN(Cc2ccc(Cl)cc2)S(=O)(=O)c2ccccc2)cc1 | 90 | 75 | 2
54 | Cc1ccc(CON2C(=N)N=C(N)NC2(C)C)cc1C.Cl | 92 | 88 | 64
55 | O=C(NCc1ccco1)c1ccc(S(=O)(=O)c2ccc(Cl)cc2)cc1 | 97 | 95 | 6
56 | CN1N=C2c3ccccc3CCC2C1c1ccc(C#N)cc1 (configuration not stated) | 95 | 85 | 0
57 | CC(C)(CNC(=O)C1CCN(Cc2ccc(Cl)cc2)CC1)c1nc(-c2ccc(Cl)c(O)c2)c(-c2ccncc2)[nH]1.Cl | 100 | 83 | 36
58 | Cc1ccccc1NC(=O)C1CSCN1C(=O)OCc1ccccc1 (configuration not stated) | 91 | 0 | 8
59 | Cc1ccc(NC(=O)C2CCC2)cc1-c1ccc(C(=O)NCC2CC2)cc1 | 98 | 3 | 13
60 | Cc1cc(C(=O)Nc2ccc3c(c2)CCN3C2CCN(Cc3cc(F)cc(F)c3F)C2)no1 (configuration not stated) | 95 | 96 | 0
61 | CCCc1cc(Cc2cnc(N)nc2N)cc(CCC)c1OCCCCC(=O)OCC | 93 | 0 | 1
62 | O=C(Nc1cccc(-c2nn3ccccc3c2-c2ccnc(Nc3cccc(F)c3)n2)c1)c1c(F)ccc(F)c1F | 96 | 73 | 33
63 | CC(=O)Nc1ccc(C(=O)NC2CCN(c3ccnc4cc(Cl)ccc34)C2)cc1.O=C(O)C(F)(F)F (configuration not stated) | 100 | 100 | 1
64 | COc1ccc(CCNCCCCCCNCCc2ccc(OC)c(OC)c2Cl)c(Cl)c1OC.Cl | 96 | 0 | 19
